Experimental data reported in PubChem BioAssay AID1008 (NMMLSC, 2008).
Out of some 190,000 compounds screened, about 240 (0.13%) were called active. Many of the other results were omitted from the sample, so actives are more common in it than they were. A number with no mark means an inactive call. Cut-off read from the data, not from the text of the source: active = inhibition above about 40%.

These compounds were tested against Bcl-2-related protein A1 (Homo sapiens) (UniProt Q16548) (assay: inhibitors of Bim binding to Bfl-1, primary screen, biochemical, multiplexed, bead-based flow cytometry (AID 1008;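 note: 0% = wells without compound plus tracer and 100% = blocker peptide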)). Settings: Bim-Bfl-1 binding inhibition, at 10 µM, hits give high values.
Sequence of Bcl-2-related protein A1 (Homo sapiens) (Q16548 whole entry, looked up): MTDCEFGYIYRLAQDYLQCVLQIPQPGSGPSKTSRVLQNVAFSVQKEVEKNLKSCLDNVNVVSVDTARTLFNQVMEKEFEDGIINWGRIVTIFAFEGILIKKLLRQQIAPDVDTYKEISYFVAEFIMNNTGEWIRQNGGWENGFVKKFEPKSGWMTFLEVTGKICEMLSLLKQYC

Structure (SMILES) | inhibition
O=C(CC1SC(=Nc2ccccc2)N(Cc2ccccn2)C1=O)Nc1cccc(Cl)c1 (configuration not stated) | 11%
CCOC(=O)C1(Cc2cccc(OC)c2)CCCN(S(=O)(=O)c2cccnc2)C1 (configuration not stated) | -2%
Cc1cccc(C)c1N1CCN(S(=O)(=O)N2CCCCC2)CC1 | -3%
COc1ccc(N(C)S(=O)(=O)c2cccc3nsnc23)cc1 | -6%
COc1ccc(S(=O)(=O)N2CCCCCC2)cc1C(=O)OCC(=O)Nc1cc(C)on1 | -1%
Cc1c(NC(=O)/C=C/C(=O)O)cccc1[N+](=O)[O-] | -15%
COc1cc(/C=N/NC(=S)Nc2cccnc2)cc(OC)c1O | 7%
CC1Cc2ccccc2N1C1=CC(=O)CC(C)(C)C1 (configuration not stated) | -4%
CO/N=C/CC(=O)c1ccc(OC)cc1 | -2%
Cc1ccc(NC(=O)Cn2c(=O)n(CCC(=O)NC3CCN(Cc4ccccc4)CC3)c(=O)c3ccccc32)cc1 | -9%
CC1CCN(S(=O)(=O)c2ccc(S(=O)(=O)NCc3cccnc3)cc2)CC1 | 6%
COC(c1ccccc1)c1nnc(CCC(=O)N2CCN(CCOc3ccccc3)CC2)o1 (configuration not stated) | -5%
COc1ccc(CNc2c(CO)cnc3c2cnn3C)cc1 | -3%
Cc1cc([N+](=O)[O-])ccc1NC1CCCC1 | -7%
COc1ccc(CC(=O)NCc2nnc(SCC(=O)Nc3ncc(C)s3)n2C)cc1 | -5%
COc1ccc(S(=O)(=O)Nc2ccc(O)c(Sc3nc4ccccc4s3)c2)cc1 | 9%
Cc1cc(CNCc2c(C(=O)N(C)Cc3ccccc3)nc3ccccn23)nn1C | -6%
O=C(Cc1ccc(F)cc1)N/N=C/c1ccc2c(c1)OCO2 | -2%
Cc1cccc2cc(CN(C(=O)c3cccs3)c3ccccc3)c(=O)[nH]c12 | -5%
O=C(NCc1ccccn1)c1ccc2nc(-c3ccco3)c(-c3ccco3)nc2c1 | 43% (active)
CCn1c(CNC(=O)c2ccco2)nnc1SCC(=O)Nc1cccc(F)c1 | -1%

Structure (SMILES) | inhibition
CC1CCCCC1NC(=O)CO/N=C/c1ccc(OC(F)F)cc1 (configuration not stated) | -7%
CSCCC(NC(=O)c1cc([N+](=O)[O-])cc([N+](=O)[O-])c1)c1nc2ccccc2[nH]1 (configuration not stated) | -16%
COc1cccc(CNC(=O)CCC2CCCN(Cc3ccc(OC(F)F)cc3)C2)c1 (configuration not stated) | -4%
COC(=O)c1cc2c(ccn2C)n1C | -5%
Cc1oc2c(c1C(=O)N1CCOCC1)C(=O)c1ccccc1C2=O | -1%
CN(C(=O)COc1ncnc2c1cnn2-c1ccccc1)C1CCCCC1 | -7%
CN(CCN1CCOCC1)Cc1nc(-c2ccc3c(c2)OCO3)no1 | -5%
OCCC1CN(Cc2ccc3nsnc3c2)CCN1C1CCCC1 (configuration not stated) | -8%
O=C1C=CC(=O)N1c1ccc(N2CCCCC2)cc1 | 11%
CCCCNS(=O)(=O)c1ccc2nc(SCC(=O)Nc3cc(C)cc(C)c3)[nH]c2c1 | -1%
CCN(CC)CCCNC(=O)c1ccc2c(=O)n(Cc3ccc4c(c3)OCO4)c(=S)[nH]c2c1 | -5%
Cc1ccc(/C=N/NC(=O)CNC(=O)COc2ccccc2)o1 | -12%
Cc1cc(/C=N/NC(N)=O)c(C)n1C1CCCCC1 | 16%
Cc1n[nH]c(=O)n1-c1ccc(C(C)C)cc1 | -5%
Cn1c(=O)c2c(ncn2CC(=O)N/N=C/c2cn[nH]c2-c2ccc(F)cc2)n(C)c1=O | -3%
COc1cc(C(=O)NNC(=O)c2ccc(S(=O)(=O)N3CCCCC3)cc2)cc(OC)c1OC | 7%
C=CS(=O)c1sc(Cl)c(N2CCOCC2)c1[N+](=O)[O-] (configuration not stated) | 57% (active)
Cc1ccc(NC(=S)N(CCN2CCCCC2)Cc2ccco2)cc1C | -3%
O=C(c1cc(=O)c2ccccc2o1)N1CCN(c2ccccc2)CC1 | 0%
O=C(NCc1ccccn1)c1cc(-c2ccccc2Cl)on1 | 0%
Cc1cc(Cl)c(S(=O)(=O)NCC2CCCO2)cc1OCC(N)=O (configuration not stated) | 48% (active)

Structure (SMILES) | inhibition
CC(C)(C)NCCCOc1ccc(Cl)cc1C(C)(C)C | -1%
Nc1nc(-c2sc3nc4c(cc3c2N)CCCC4)nc(N2CCOCC2)n1 | -5%
Cc1ccc(/C=N/NC(=O)Cn2ccc(C(F)(F)F)n2)o1 | -3%
Cc1nnc(-c2ccc(Oc3ccc(C)c(C)c3)c([N+](=O)[O-])c2)o1 | 9%
O=C(O)CC(Cc1ccccc1)C(=O)Nc1ccc([N+](=O)[O-])cc1 (configuration not stated) | -14%
O=C(CCC(=O)Nc1ccccc1)N/N=C/c1ccccc1F | -4%
CC(=O)c1ccc(N2CCN(C(=O)c3ccc4nc[nH]c4c3)CC2)cc1 | 0%
CC(=O)Nc1cccc(/C(C)=N/NC(=O)c2c(-c3ccccc3Cl)noc2C)c1 | 0%
Cc1cccc(NC(=S)NCCN(C2CCCCC2)C2CCCC2)c1 | -2%
Cn1c(=O)c([N+](=O)[O-])c(Oc2ccccc2)c2ccccc21 | 0%
Cc1ccc(CC(=O)Nc2ccc(OC(F)F)c(Cl)c2)cc1C | -6%
O=C(CSc1ncnc2scc(-c3ccccc3)c12)NCc1ccc2c(c1)OCO2 | 0%
Cc1ccc(N(C(=O)c2ccc(CN3CCOCC3)o2)C(C(=O)NCCC(C)C)c2cccs2)c(C)c1 (configuration not stated) | -7%
Cc1cc(Cl)ccc1NC(=S)N1CCC(C(N)=O)(N2CCCCC2)CC1 | 0%
O=S(=O)(c1ccc(-c2ccccc2)cc1)N1CCCC1 | -7%
CCn1c(C(C)NC(=O)c2ccc(C)cc2)n[nH]c1=S (configuration not stated) | 1%
CSCc1cc(N(C)C)nc(SCc2ccc(Cl)cc2Cl)n1 | 52% (active)
O=C(O)c1cccc(S(=O)(=O)Nc2ccc(O)cc2Sc2nc3ccccc3s2)c1 | 7%
CCOc1cc(CNn2c(C)nnc2SCC(=O)NC(C)(C)C)ccc1OCC(=O)NC(C)(C)C | -7%
CCOC(=O)/C(C#N)=C/c1cn(CCC(=O)O)nc1-c1ccc(Br)cc1 | -9%
